# Sampled rows, rich in hits. Any-hit rate of the full collection: about 4.7%.
# SKKanGAS inh = S. pyogenes SKKanGAS growth inhibitors in kanamycin, primary screen, streptokinase expression inhibitor project, SKKanGAS strain, BacTiter-Glo luminescence; 6 h; inhibition, % at 7.5 µM; 300,000 tested, 1.3% active; AID 1662, 2009;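 active = mean replicate score, as percent of positive control median, at least 50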;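 also: strain carries kanamycin resistance gene driven by streptokinase promoter and grows in 40 µg/ml kanamycin; loss of luminescence reflects streptokinase promoter inhibition or plain growth inhibition; 0% = median of DMSO wells and 100% = positive control at its reference dose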
# TIM10 inh = growth inhibitors of isogenic TIM10 control yeast, primary screen, counter-screen for tim10-1 yeast inhibitor project, luminescence, uHTS; 330,000 tested, 1.4% active; S. cerevisiae TIM10 strain growth, BacTiter-Glo luminescence, 24 h; inhibition, % at 10 µM;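 active = inhibition of 40% or more at the single tested concentration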;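 also: wild-type TIM10 isogenic control strain grown at permissive 25 °C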
# PfHsp90 yeast 2 = growth inhibition of PfHsp90-expressing yeast, primary screen, antimalarial PfHsp90 inhibitor project, S. cerevisiae, BacTiter-Glo luminescence, single point, set 2; BacTiter-Glo ATP, 48 h; yeast lacking PDR1 and PDR3 efflux regulators; inhibition, % at 9.4 µM; 310,000 tested, 0.32% active; AID 504621, 2011;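 active = every replicate shows inhibition above about 80%, whatever the replicate mean, limit read from the data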;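 also: 0% = DMSO neutral controls and 100% = 20 µM radicicol positive controls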
# tim10-1 inh = growth inhibitors of tim10-1 mutant yeast, primary screen, luminescence, uHTS | S. cerevisiae tim10-1 ts strain growth, BacTiter-Glo, 24 h | inhibition, % at 20 µM | 330,000 tested, 2.2% active | AID 463190, 2010;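 active = inhibition of at least 40%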;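 also: mutant grown at 25 °C; 0% = DMSO wells with yeast and 100% = wells holding no yeast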
# EBI2 block = EBI2 receptor antagonists, beta-arrestin recruitment, primary screen, cell-based, luminescence, 7a,25-OHC stimulation, uHTS; inhibition, % at 5 µM; 7a,25-OHC stimulated; 360,000 tested, 0.81% active; in the data active = inhibition above about 38%;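 also: enzyme fragment complementation signal reports receptor beta-arrestin coupling in cells; 0% = agonist plus DMSO wells and 100% = wells without agonist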
# Target sequence (P32249 whole entry, looked up, the tested form may be a part): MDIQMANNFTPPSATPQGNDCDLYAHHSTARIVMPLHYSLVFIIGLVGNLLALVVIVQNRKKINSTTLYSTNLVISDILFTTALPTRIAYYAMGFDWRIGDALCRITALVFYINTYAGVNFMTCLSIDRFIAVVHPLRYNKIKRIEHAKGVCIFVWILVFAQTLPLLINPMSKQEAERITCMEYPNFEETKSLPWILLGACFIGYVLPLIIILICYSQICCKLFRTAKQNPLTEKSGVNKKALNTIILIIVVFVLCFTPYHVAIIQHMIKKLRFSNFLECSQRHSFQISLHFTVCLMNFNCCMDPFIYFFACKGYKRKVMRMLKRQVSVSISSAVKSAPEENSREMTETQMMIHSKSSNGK
# tim23-1 inh = growth inhibitors of tim23-1 mutant yeast, primary screen, luminescence, uHTS; inhibition, % at 20 µM; 330,000 tested, 1.3% active; S. cerevisiae tim23-1 growth, BacTiter-Glo luminescence, 24 h;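 active = growth inhibition of the mutant yeast at or above 50%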;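 also: temperature-sensitive mutant grown at 25 °C; plate controls were DMSO-treated mutant yeast for no effect and medium wells lacking yeast for full effect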
# tim10-1 conf = growth inhibitors of tim10-1 mutant yeast, confirmation, single concentration, luminescence, S. cerevisiae | shares compounds with tim10-1 inh | S. cerevisiae tim10-1 ts strain growth, BacTiter-Glo, 24 h | inhibition, % at 20 µM | 7,400 tested, 56% active | AID 463213, 2010;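 active = inhibition of yeast growth at or above a set limit in either of two repeat tests at 20 µM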;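 also: tim10-1 mutant grown at permissive 25 °C to find synthetic lethal compounds; 0% = DMSO yeast wells and 100% = medium wells without yeast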
# An asterisk follows results filed as active; / = no result given.
SMILES,SKKanGAS inh,TIM10 inh,PfHsp90 yeast 2,tim10-1 inh,EBI2 block,tim23-1 inh,tim10-1 conf
Cc1ccc(/C=N/Nc2ncc(Cl)cc2Cl)s1,-6,19,-7,42*,6,30,17
O=C(Nc1ccc(N2CCN(C(=O)c3ccccc3)CC2)c(Cl)c1)c1ccc(Br)o1,8,33,/,48*,2,43,39*
COc1ccc(C)cc1NC(=O)N1CCCc2ccccc21,-12,4,-5,47*,-2,26,15
COc1cccc2[nH]c3c(N4CCC(C)CC4)ncnc3c12,4,19,-14,41*,10,23,24
O=C(CSc1nnc(SCc2ccccc2)s1)N/N=C/C=C\c1ccco1,16,12,10,24,12,-13,/
O=C(CNC(=O)C1COc2ccccc2O1)N/N=C\c1ccc(Br)cc1 (centres undefined),-4,33,5,60*,22,46,24
Cc1ccc(C(=O)NCC(=O)NC23CC4CC(CC(C4)C2)C3)cc1,-2,-4,6,12,14,22,/
Nc1n[nH]c(N)c1N=Nc1ccc(F)cc1,2,-1,-8,-19,5,9,/
Cc1ccn2c(NCc3ccccc3)c(-c3cccs3)nc2c1,0,29,13,46*,-43,46,30
Cc1ccc(CSCCNC(=O)CSCc2ccc([N+](=O)[O-])cc2)cc1,-8,14,/,42*,0,33,29
COc1cc(C(=O)OCC(=O)N2CCOCC2)c([N+](=O)[O-])cc1OC,-6,-2,2,3,-6,-10,/
CC(C)NC(=O)/C(C#N)=C/c1ccc2c(c1)OCCO2,0,11,4,43*,0,30,34*
CC(=O)c1cccc(NC(=S)NC(=O)c2cccc(Cl)c2)c1,-2,21,1,45*,-4,37,15
CC(=O)c1cccc(NC(=O)Cc2ccc3c(c2)CCCC3)c1,-4,22,-26,19,5,19,/
Cn1nc(C(=O)NC2CCC(O)CC2)c2ccccc2c1=O (centres undefined),/,1,-18,7,4,9,/
Cc1ccc(CNC(=O)c2ccc(Cn3nc(C)c(Cl)c3C)o2)cc1,4,12,109*,55*,39,12,54*
CCc1nc(N)c(C#N)c(-c2cccn2C)c1C,3,-20,8,41*,0,9,12
O=C(CSc1n[nH]c(-c2ccco2)n1)N1c2ccccc2Sc2ccccc21,-7,6,/,46*,3,28,24
Cc1ccc(N2CCN(CC(O)COc3ccccc3)CC2)cc1 (centres undefined),-3,-7,-30,-5,8,2,/
Nc1cc(OC(=O)c2ccc(F)cc2)nn1S(=O)(=O)c1ccccc1,0,39,2,26,7,37,/
O=C(Nc1ccc(Cl)cc1)C1CCCN(c2ncnc3c2nc2n3CCCCC2)C1 (centres undefined),15,4,-13,53*,14,41,12
C=C1CC[C@@H]2[C@](C)(CO)[C@H](O)CC[C@@]2(C)[C@@H]1/C=C/C1=CCOC1=O,-6,2,11,98*,-3,21,5
COC(=O)c1cn(-c2ccc(Cl)cc2)c(=O)c2ccccc12,-5,25,-22,44*,-4,39,29
CCOC(=O)c1cnc2c(OC)cccc2c1Nc1ccc2c(c1)OCCO2,2,35,-9,44*,-1,42,32*
CCN(CC(=O)NCc1ccc(Cl)cc1)C(=O)c1cnc(Cl)c(Cl)c1,-1,-20,5,-2,-5,8,/
SMILES,SKKanGAS inh,TIM10 inh,PfHsp90 yeast 2,tim10-1 inh,EBI2 block,tim23-1 inh,tim10-1 conf
OC(COCC(F)(F)C(F)(F)C(F)(F)C(F)F)Cn1c2ccc(Cl)cc2c2cc(Cl)ccc21 (centres undefined),110*,31,-47,41*,-10,24,36*
COC(=O)c1ccc(OC)c(CSc2nnc(COc3cccc(C)c3)o2)c1,-10,-5,7,11,29,16,/
COc1ccc2oc(C)c(C(=O)c3ccccc3)c2c1,14,-21,-1,-9,8,4,/
CN1C(=O)C(O)(CC(=O)/C=C\c2ccc3c(c2)OCO3)c2ccccc21 (centres undefined),/,35,12,42*,1,40,28
FC(F)(F)c1cnc(Nc2ccc(N3CCOCC3)cc2)c(Cl)c1,-17,15,-115,44*,-4,19,21
COC(=O)c1cc(=O)n(CCc2ccccc2)c(=Nc2ccc(F)cc2)s1,-4,-4,-3,10,36,17,/
Cc1ccccc1CN(CC(=O)Nc1cccc([N+](=O)[O-])c1)S(=O)(=O)c1ccc(Cl)cc1,14,12,8,45*,18,33,24
Cc1ccc(N2C(=O)CC(Sc3cccs3)C2=O)cc1 (centres undefined),4,18,9,45*,-5,29,49*
COc1ccc(CCN(C)C(=O)C(CCSC)NC(=O)c2ccco2)cc1OC (centres undefined),/,0,/,17,-9,3,/
COc1ccc(-c2nnc(SCC(=O)Nc3ncc(C)s3)n2-c2ccccc2)cc1OC,-1,-8,-199,23,9,23,/
COCCNC(=O)/C(C#N)=C/c1ccc(SC)cc1,7,11,-4,5,-4,-1,/
Cn1c(NCCCO)nc2c(c1=O)C1(CCCCC1)Cc1ccccc1-2,/,30,21,54*,13,50,38*
Cc1ccc2c(c1)c1c(n2C)-c2[nH]ncc2CC1,14,6,/,55*,-24,24,-27
Cc1nc2sc3c(NCc4ccco4)ncnc3c2c2c1COC(C)(C)C2,5,33,-15,36,23,38,/
COc1ccc(CCN2C(=O)CSC2=Nc2ccc(C(C)C)cc2)cc1OC,12,13,-6,22,15,11,/
Cc1cccc(C)c1OC(=O)CCN1C(=O)C2C3C=CC(C4CC34)C2C1=O (centres undefined),0,15,28,41*,31,26,30
CCc1ccccc1NC(=O)CCc1c(C)nn(-c2ccc(N3CCOCC3)nn2)c1C,-10,12,-62,62*,-1,10,-9
Cc1cccn2c(=O)c3cc(S(=O)(=O)c4ccc(Br)cc4)c(=N)n(C4CCCC4)c3nc12,-10,-1,-21,41*,18,31,-10
CC(C)c1ccc(OCC(=O)NN2C(=O)c3ccccc3C2=O)c(Br)c1,1,2,-17,16,-11,41,/
COC(=O)c1cc(S(=O)(=O)N2CCCC2=O)c(Cl)cc1Cl,-2,-5,-14,-12,2,-10,/
